# Inconclusive results are not listed. Activity calls are given as the source filed them. The call rests on the fitted dose curve; in most records, active means well fitted inhibition curve with a large enough effect; inconclusive means small, poorly fitted or top-dose-only effect; inactive means flat fitted curve, though single readings scatter.
# Target: Muscarinic acetylcholine receptor M1 (Rattus norvegicus) (UniProt P08482)
# Assay: Counterscreen Concentration-Response Assay for Antagonists of the Neuropeptide S Receptor: Muscarinic Receptor Calcium Signal Transduction.
# Description: NIH Chemical Genomics Center [NCGC] NIH Molecular Libraries Probe Production centers Network [MLPCN] MLPCN Grant: X01-DA026210-01 Assay Submitter (PI): Heilig, Markus Alexander NCGC Assay Overview: Neuropeptide S receptor (NPSR), previously known as GPR154, is a recently de-orphanized G protein coupled receptor. Its endogenous ligand is the 20 amino acids peptide Neuropeptide S (NPS). […] NPS and its receptor are found in various tissues. Specifically they are highly expressed in brain areas that have been implicated in modulation of arousal, stress and anxiety. […] This change in intracellular calcium can be detected using a calcium indicator dye on a calcium imaging plate reader system (FDSS). […]
# NCGC Assay Protocol Summary: A Chinese hamster ovary (CHO) cell line stably expressing muscarinic acetylcholine M1 receptor (CHO-M1) was obtained from ATCC and maintained in F-12 Kaighn's media (Invitrogen, Carlsbad, CA, 21127) supplemented with 10 % FBS, 100 units/ml penicillin, 100 ug/ml streptomycin and 250 ug/ml geneticin at 37C, 5% CO2 in a humidified atmosphere. […] The assay was performed on a FDSS-7000 kinetic plate reader in 1536-well format. The maximums of kinetic fluorescence responses were converted into text files using the instrument's software data export utility. […] AC50 values were determined from concentration-response data modeled with the standard Hill equation. […]
smiles,measurement,value
O=c1[nH]c(=O)n(CCC2=CCCCC2)c(O)c1C=NC1CCN(Cc2ccccc2)CC1,outcome,inactive
